Reference: PubChem BioAssay (Tox21)
Several values for one entry are separate records, joined by “and”; a condition that tells them apart may be missing. Equal entries are not always repeated. Results filed as inconclusive are left out. More than one record can exist for a structure, and the calls need not agree. Activity calls are given as the source filed them. Unless noted, the call rests on the fitted dose curve; in most records, active means well fitted curve in the direction sought with a large enough effect in the repeat runs; inconclusive means weak or mixed curves; inactive means no such curve, though single readings can be large; an effect the other way counts as inactive or inconclusive.

Key:
[1] = qHTS assay to identify aromatase inhibitors - cell viability counter screen (AID 743084);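 further: cells stimulated with testosterone during compound exposure; nearly all actives have a fitted effect of over 55% in size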; further: potency means the concentration at half of the fitted maximal effect
[2] = molecular target: Aryl hydrocarbon receptor (Homo sapiens) (UniProt P35869); test: qHTS assay to identify small molecule that activate the aryl hydrocarbon receptor (AhR) signaling pathway (AID 743085); further: nearly all actives have a fitted effect of over 15% in size; further: potency means the concentration at half of the fitted maximal effect;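 on activation: HG2L7.5c1 human HepG2 liver cells with stably integrated DRE-driven firefly reporter; series mostly up to about 70 µM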
Chain of Aryl hydrocarbon receptor (Homo sapiens) (P35869 whole entry, looked up): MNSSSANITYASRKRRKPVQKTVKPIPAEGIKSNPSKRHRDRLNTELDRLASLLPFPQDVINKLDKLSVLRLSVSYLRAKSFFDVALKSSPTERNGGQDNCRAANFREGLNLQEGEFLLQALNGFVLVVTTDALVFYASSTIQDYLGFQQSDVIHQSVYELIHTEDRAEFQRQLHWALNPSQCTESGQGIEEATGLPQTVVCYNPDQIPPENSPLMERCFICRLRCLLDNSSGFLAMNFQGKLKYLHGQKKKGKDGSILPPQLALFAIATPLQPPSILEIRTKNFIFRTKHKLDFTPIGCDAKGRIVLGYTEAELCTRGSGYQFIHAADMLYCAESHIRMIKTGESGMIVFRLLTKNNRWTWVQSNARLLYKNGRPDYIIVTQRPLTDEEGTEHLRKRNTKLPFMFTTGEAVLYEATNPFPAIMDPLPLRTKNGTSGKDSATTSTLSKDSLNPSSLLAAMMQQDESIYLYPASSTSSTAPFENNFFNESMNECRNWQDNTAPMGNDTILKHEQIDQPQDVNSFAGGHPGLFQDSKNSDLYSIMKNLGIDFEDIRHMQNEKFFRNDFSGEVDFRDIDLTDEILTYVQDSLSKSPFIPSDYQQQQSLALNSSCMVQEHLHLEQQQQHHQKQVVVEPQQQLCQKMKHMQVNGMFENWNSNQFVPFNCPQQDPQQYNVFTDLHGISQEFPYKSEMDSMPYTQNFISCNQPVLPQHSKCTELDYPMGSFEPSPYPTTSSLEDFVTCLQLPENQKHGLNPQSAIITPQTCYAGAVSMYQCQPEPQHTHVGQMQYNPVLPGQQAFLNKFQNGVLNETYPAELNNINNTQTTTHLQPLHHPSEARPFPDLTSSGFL
Procedure, shortened: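 HepG2 cells stably carrying a 20-DRE firefly luciferase reporter (HG2L7.5c1) treated with compound for 24 hr at 37C. Luciferase read by ONE-Glo luminescence, with CellTiter-Fluor viability read first.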

[3] = qHTS assay to identify small molecule that activate the aryl hydrocarbon receptor (AhR) signaling pathway - cell viability counter screen (AID 743086);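 further: HepG2 liver cells carrying the AhR DRE luciferase reporter; series mostly up to about 70 µM; nearly all actives have a fitted effect of over 45% in size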
Procedure, shortened: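 HepG2-AhR-luc (HG2L7.5c1) cells, 4000/well, treated 24 h at 37 C with compound; viability measured as CellTiter-Fluor fluorescence after 30 min in the same wells as the luciferase read.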

[4] = molecular target: Peroxisome proliferator-activated receptor gamma (Homo sapiens) (UniProt P37231); test: qHTS assay to identify small molecule agonists of the peroxisome proliferator-activated receptor gamma (PPARg) signaling pathway (AID 743094; active means well fitted activation curve with a large enough effect in the signal ratio in the repeat runs, not every such curve was filed as active; the % refers to the signal ratio)
Chain of Peroxisome proliferator-activated receptor gamma (Homo sapiens) (P37231 whole entry, looked up): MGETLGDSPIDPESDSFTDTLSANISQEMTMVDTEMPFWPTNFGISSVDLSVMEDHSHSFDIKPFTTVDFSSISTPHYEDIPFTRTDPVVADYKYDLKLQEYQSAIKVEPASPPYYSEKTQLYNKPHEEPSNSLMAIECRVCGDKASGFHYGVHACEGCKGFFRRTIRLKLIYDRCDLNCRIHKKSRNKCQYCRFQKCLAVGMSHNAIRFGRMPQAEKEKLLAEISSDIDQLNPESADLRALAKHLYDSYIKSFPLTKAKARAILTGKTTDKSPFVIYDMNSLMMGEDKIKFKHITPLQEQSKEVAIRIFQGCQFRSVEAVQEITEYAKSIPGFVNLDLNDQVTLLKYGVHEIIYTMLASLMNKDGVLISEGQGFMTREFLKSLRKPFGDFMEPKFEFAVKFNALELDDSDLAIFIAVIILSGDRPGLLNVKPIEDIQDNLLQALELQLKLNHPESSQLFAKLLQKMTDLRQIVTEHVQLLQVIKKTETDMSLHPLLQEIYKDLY
Procedure, shortened: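 Fluorescence-based beta-lactamase readout in HEK293H PPARg UAS-bla cells after 17 h compound exposure (37C) and 1 h B/G FRET substrate incubation at room temperature.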

[5] = molecular target: Peroxisome proliferator-activated receptor gamma (Homo sapiens) (UniProt P37231); test: qHTS assay to identify small molecule antagonists of the peroxisome proliferator-activated receptor gamma (PPARg) signaling pathway (AID 743191; calls by dose curve; further: series mostly up to about 63 µM; nearly all actives have a fitted effect of over 30% in size)
Procedure, shortened: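 GeneBLAzer PPARg UAS-bla HEK293H cells, 5 h post-plating, exposed to compounds 17 h at 37C. LiveBLAzer B/G FRET substrate added for 1 h at room temperature; beta-lactamase reporter read by fluorescence intensity.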

[6] = qHTS assay to identify small molecule antagonists of the peroxisome proliferator-activated receptor gamma (PPARg) signaling pathway - cell viability counter screen (AID 743194); further: nearly all actives have a fitted effect of over 55% in size
Procedure, shortened: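 Cytotoxicity counter screen in PPARg-bla HEK293H cells, same wells as reporter assay. Compounds plus 50 nM rosiglitazone (final) for 17 h at 37 C, then viability read by CellTiter-Glo luminescence.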

[7] = qHTS assay for small molecule agonists of the antioxidant response element (ARE) signaling pathway (AID 743202; active means well fitted activation curve with a large enough effect in the signal ratio in the repeat runs, not every such curve was filed as active; the % refers to the signal ratio)
Procedure, shortened: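 HepG2 ARE-bla reporter line, 2,000 cells/well; 5 h preincubation 37 C/5% CO2; compound (DMSO) 16 h 37 C; B/G FRET substrate 2 h RT; fluorescence intensity.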

[8] = qHTS assay for small molecule agonists of the antioxidant response element (ARE) signaling pathway - cell viability counter screen (AID 743203; calls by dose curve; further: nearly all actives have a fitted effect of over 55% in size)
Procedure, shortened: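 Parallel cytotoxicity read-out for the ARE-bla screen: HepG2 reporter cells, 16 hrs with compounds, then CellTiter-Glo luminescence.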

[9] = qHTS assay for small molecule activators of the heat shock response signaling pathway - cell viability counter screen (AID 743209); further: nearly all actives have a fitted effect of over 50% in size
Procedure, shortened: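 To flag cytotoxic compounds, HSE-bla HeLa cells plated at 1500 cells/well were dosed for 5 h at 37 C, followed by the reporter FRET read and then CellTiter-Glo, with luminescence recorded 30 min after reagent addition.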

[10] = qHTS assay for small molecule activators of the heat shock response signaling pathway (AID 743210; active means well fitted activation curve with a large enough effect in the signal ratio in the repeat runs, with a control signal flat, not every such curve was filed as active; the % refers to the signal ratio;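 further: HeLa cells with beta-lactamase reporter driven by heat shock elements; series mostly up to about 63 µM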)
Procedure, shortened: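 Beta-lactamase reporter read-out: FRET substrate fluorescence after 2.5 h at RT, following 5 h compound treatment at 37 C of HeLa cells carrying HSE-driven bla reporter; quantitative HTS format.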

[11] = qHTS assay to identify small molecule agonists of the peroxisome proliferator-activated receptor delta (PPARd) signaling pathway - cell viability counter screen (AID 743211); further: nearly all actives have a fitted effect of over 55% in size
Procedure, shortened: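 PPARd-bla HEK293H cells (3000/well) were pre-incubated 5 h at 37 C, then exposed to compound for 17 h at 37 C. After 2 h with LiveBLAzer substrate, CellTiter-Glo was added to the same wells; luminescence read after 30 min at room temperature.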

[12] = molecular target: Peroxisome proliferator-activated receptor delta (Homo sapiens) (UniProt Q03181); test: qHTS assay to identify small molecule agonists of the peroxisome proliferator-activated receptor delta (PPARd) signaling pathway (AID 743212; calls by dose curve)
Chain of Peroxisome proliferator-activated receptor delta (Homo sapiens) (Q03181 whole entry, looked up): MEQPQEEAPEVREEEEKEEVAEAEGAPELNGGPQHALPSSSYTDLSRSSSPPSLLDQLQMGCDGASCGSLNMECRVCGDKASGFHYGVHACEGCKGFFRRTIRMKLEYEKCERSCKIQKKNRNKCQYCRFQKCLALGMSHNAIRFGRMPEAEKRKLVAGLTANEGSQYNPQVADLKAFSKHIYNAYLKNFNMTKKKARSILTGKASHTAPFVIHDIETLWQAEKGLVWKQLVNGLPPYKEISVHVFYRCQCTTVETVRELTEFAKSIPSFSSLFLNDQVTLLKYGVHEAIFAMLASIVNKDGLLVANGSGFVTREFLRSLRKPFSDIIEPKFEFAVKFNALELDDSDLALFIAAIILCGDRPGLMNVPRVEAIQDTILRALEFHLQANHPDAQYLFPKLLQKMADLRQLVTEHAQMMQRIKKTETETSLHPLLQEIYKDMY
Procedure, shortened: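 Read-out: beta-lactamase FRET fluorescence after 2 h room-temperature incubation with LiveBLAzer B/G substrate. Cells were HEK293H carrying a UAS-bla reporter for PPARd, treated at 37 C with DMSO-dissolved compounds.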

[13] = molecular target: Peroxisome proliferator-activated receptor delta (Homo sapiens) (UniProt Q03181); test: qHTS assay to identify small molecule antagonists of the peroxisome proliferator-activated receptor delta (PPARd) signaling pathway (AID 743215; active means well fitted inhibition curve with a large enough effect in the signal ratio in the repeat runs, not every such curve was filed as active; the % refers to the signal ratio;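 further: cells stimulated with agonist L165041 at 300 nM final during compound exposure; series mostly up to about 62 µM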)
Procedure, shortened: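 Screen format: qHTS, antagonist mode. HEK293H PPARd-bla cells received compound and 300 nM L165041 (final), 17 h, 37 C. Beta-lactamase detected via FRET substrate fluorescence, 2 h, room temperature.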

[14] = molecular target: Bile acid receptor (Homo sapiens) (UniProt Q96RI1); test: qHTS assay to identify small molecule antagonists of the farnesoid-X-receptor (FXR) signaling pathway (AID 743217; active means well fitted inhibition curve with a large enough effect in the signal ratio in the repeat runs, not every such curve was filed as active; the % refers to the signal ratio)
Chain of Bile acid receptor (Homo sapiens) (Q96RI1 whole entry, looked up): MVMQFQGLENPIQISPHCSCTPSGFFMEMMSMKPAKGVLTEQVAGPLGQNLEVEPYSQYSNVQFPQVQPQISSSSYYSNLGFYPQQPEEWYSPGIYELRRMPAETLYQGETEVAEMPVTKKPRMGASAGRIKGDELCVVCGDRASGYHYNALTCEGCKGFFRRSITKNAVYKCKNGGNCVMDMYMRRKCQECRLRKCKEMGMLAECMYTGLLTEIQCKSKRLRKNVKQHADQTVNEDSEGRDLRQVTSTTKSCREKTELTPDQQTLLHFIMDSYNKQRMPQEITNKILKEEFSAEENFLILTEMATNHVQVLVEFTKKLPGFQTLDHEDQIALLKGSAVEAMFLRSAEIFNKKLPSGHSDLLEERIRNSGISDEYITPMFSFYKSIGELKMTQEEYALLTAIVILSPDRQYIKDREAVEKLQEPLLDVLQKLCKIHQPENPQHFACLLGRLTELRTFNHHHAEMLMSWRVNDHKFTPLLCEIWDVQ
Procedure, shortened: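 Quantitative HTS, beta-lactamase reporter format: FXR-UAS-bla HEK 293T cells co-treated 16 h at 37 °C with compounds and 50 uM final chenodeoxycholic acid, then read by B/G FRET fluorescence.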

[15] = qHTS assay to identify small molecule agonists of the farnesoid-X-receptor (FXR) signaling pathway - cell viability counter screen (AID 743218); further: nearly all actives have a fitted effect of over 45% in size
Procedure, shortened: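 Same-well cytotoxicity check on FXR-UAS-bla HEK 293T cells: 5 h attachment, 16 h compound at 37 C, CellTiter-Glo luminescence read at room temperature after 30 min.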

[16] = molecular target: Bile acid receptor (Homo sapiens) (UniProt Q96RI1); test: qHTS assay to identify small molecule agonists of the farnesoid-X-receptor (FXR) signaling pathway (AID 743220; active means well fitted activation curve with a large enough effect in the signal ratio in the repeat runs, not every such curve was filed as active; the % refers to the signal ratio)
Procedure, shortened: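 FXR-UAS-bla HEK 293T cells carrying a UAS-driven beta-lactamase reporter were plated for 5 h at 37C/5% CO2, then exposed to DMSO-dissolved Tox21 10K compounds for 16 h at 37C. A LiveBLAzer B/G FRET substrate was loaded for 2 h at room temperature before fluorescence reading.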

[17] = qHTS assay to identify small molecule antagonists of the farnesoid-X-receptor (FXR) signaling pathway - cell viability counter screen (AID 743221; active means well fitted cell-killing curve with a large enough effect in the repeat runs, not every such curve was filed as active; further: nearly all actives have a fitted effect of over 50% in size)
Procedure, shortened: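 GeneBLAzer FXR-UAS-bla HEK 293T cells, compound plus chenodeoxycholic acid (50 uM final), 16 h at 37 C. CellTiter-Glo added to the same wells after the beta-lactamase read; luminescence read after 30 min at room temperature as viability.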

[18] = molecular target: Vitamin D3 receptor (Homo sapiens) (UniProt P11473); test: qHTS assay to identify small molecule agonists of the vitamin D receptor (VDR) signaling pathway (AID 743222; calls by dose curve)
Chain of Vitamin D3 receptor (Homo sapiens) (P11473 whole entry, looked up): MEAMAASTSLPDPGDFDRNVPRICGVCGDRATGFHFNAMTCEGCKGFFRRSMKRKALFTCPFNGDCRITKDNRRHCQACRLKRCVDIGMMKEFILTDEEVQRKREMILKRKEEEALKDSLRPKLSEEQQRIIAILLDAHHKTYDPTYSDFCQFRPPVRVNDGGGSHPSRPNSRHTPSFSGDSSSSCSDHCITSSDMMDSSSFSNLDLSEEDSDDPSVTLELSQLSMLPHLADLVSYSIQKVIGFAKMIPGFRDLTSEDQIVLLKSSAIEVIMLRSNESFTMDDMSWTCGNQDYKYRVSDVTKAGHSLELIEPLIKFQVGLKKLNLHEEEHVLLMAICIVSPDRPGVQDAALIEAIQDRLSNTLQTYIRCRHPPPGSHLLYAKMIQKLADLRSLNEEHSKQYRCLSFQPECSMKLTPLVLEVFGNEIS
Procedure, shortened: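 Using LiveBLAzer B/G FRET detection, agonism was scored in VDR-bla cells exposed overnight (16 h, 37C) to DMSO-dissolved compounds; substrate incubation was 2 h at room temperature.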

[19] = molecular target: Vitamin D3 receptor (Homo sapiens) (UniProt P11473); test: qHTS assay to identify small molecule antagonists of the vitamin D receptor (VDR) signaling pathway (AID 743223; active means well fitted inhibition curve with a large enough effect in the signal ratio in the repeat runs, not every such curve was filed as active; the % refers to the signal ratio)
Procedure, shortened: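 VDR-bla cells were treated with compound plus 3 nM final 1alpha,25-dihydroxyvitamin D3 for 16 h at 37C. Beta-lactamase reporter read by B/G FRET substrate fluorescence after 2 h at room temperature. qHTS format.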

[20] = qHTS assay to identify small molecule antagonists of the peroxisome proliferator-activated receptor delta (PPARd) signaling pathway - cell viability counter screen (AID 743213); further: nearly all actives have a fitted effect of over 50% in size
Procedure, shortened: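 Luminescence from CellTiter-Glo, added after the bla read and incubated 30 min at room temperature, gives viability of HEK293H PPARd-bla cells exposed to compounds for 17 h at 37 C with 300 nM L165041.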

Measured: Potency

Cc1cc(=O)[nH]c(=S)[nH]1
not listed: [20]
inactive: all other assays above

CCOc1ccc(NC(=O)CC(C)O)cc1 (stereo not given)
not listed: [18] | [19] | [20]
inactive: all other assays above

Cn1cc[nH]c1=S
not listed: [2] | [3] | [14] | [16] | [20]
inactive: all other assays above

O=C(c1ccccc1)c1ccccc1
not listed: [3] | [4] | [5] | [12] | [13] | [20]
inactive: all other assays above

COc1ccc2[nH]cc(CCNC(C)=O)c2c1
not listed: [3] | [9]
inactive: all other assays above

CCCC(CCC)C(=O)O
not listed: [3] | [9] | [12] | [13] | [14] | [16]
inactive: all other assays above

O=C(O)c1cccc([N+](=O)[O-])c1
inactive: [1] | [2] | [6] | [7] | [8] | [10] | [11] | [15] | [17]

O=C(O)C(=O)O
not listed: [3] | [12] | [13] | [14] | [16] | [20]
inactive: all other assays above

OCCc1ccccc1
not listed: [3] | [9] | [18] | [19]
inactive: all other assays above

CC(O)C(=O)O (stereo not given)
not listed: [3] | [4] | [5] | [9] | [20]
inactive: all other assays above

CC(=O)NS(=O)(=O)c1ccc(N)cc1
not listed: [3] | [4] | [5] | [9] | [14] | [16] | [20]
inactive: all other assays above

Nc1ccc(O)c(C(=O)O)c1
not listed: [3] | [9]
inactive: all other assays above

OC(Cn1cncn1)(Cn1cncn1)c1ccc(F)cc1F
not listed: [2] | [3] | [10] | [14] | [16]
inactive: all other assays above

Cc1noc(NS(=O)(=O)c2ccc(N)cc2)c1C
not listed: [3] | [9] | [18] | [19]
inactive: all other assays above

O=C(O)c1[nH]n(-c2ccc(S(=O)(=O)O)cc2)c(=O)c1N=Nc1ccc(S(=O)(=O)O)cc1
active: [1] 30.7 µM and 57.1 µM
not listed: [3] | [9] | [20]
inactive: all other assays above

CC(=O)OCC(COC(C)=O)OC(C)=O
inactive and 67.7 µM (active): [2]
not listed: [3] | [9] | [14] | [16]
inactive: all other assays above

O=S(=O)(O)c1ccc2cc(O)ccc2c1
not listed: [3] | [9] | [12] | [13] | [14] | [16] | [20]
inactive: all other assays above

Cc1cc(=O)n(-c2ccccc2)n1C
not listed: [3] | [10] | [12] | [13]
inactive: all other assays above
